About 83,000 compounds went through this panel and 20% of them were active in at least one assay; those are over-represented in the sample as a whole.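 Growth was measured after 48 h exposure to one concentration of compound in 96-well plates. Values under 10 count as active.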 A number with no mark means an inactive call. Activity calls are given as the source filed them.
Legend:
Assay in all cases: NCI-60 one-dose screen, 48 h (100 = growth as untreated, 0 = no growth, -100 = all killed)
Conditions in all cases: 10 µM unless noted
[1] = test system: NCI-H23 lung
[2] = test system: NCI-H226 lung
[3] = test system: HOP-62 NSCLC
[4] = test system: NCI-H460 lung
[5] = test system: HOP-92 NSCLC
[6] = test system: NCI-H522 lung
[7] = test system: A549/ATCC NSCLC
[8] = test system: 786-0 renal
[9] = test system: COLO 205 colon
[10] = test system: DU-145 prostate
[11] = test system: K-562 leukemia
[12] = test system: MALME-3M melanoma
[13] = test system: MDA-MB-231 breast
[14] = test system: RXF 393 renal
[15] = test system: SF-268 CNS
[16] = test system: SF-539 CNS
[17] = test system: UACC-257 melanoma
[18] = test system: M14 melanoma
[19] = test system: SF-295 CNS

| Compound | growth [1] [%] | growth [2] [%] | growth [3] [%] | growth [4] [%] | growth [5] [%] | growth [6] [%] | growth [7] [%] | growth [8] [%] | growth [9] [%] | growth [10] [%] | growth [11] | growth [12] [%] | growth [13] [%] | growth [14] [%] | growth [15] [%] | growth [16] [%] | growth [17] [%] | growth [18] [%] | growth [19] [%] |
| --- | --- | --- | --- | --- | --- | --- | --- | --- | --- | --- | --- | --- | --- | --- | --- | --- | --- | --- | --- |
| COc1cc(-c2cc(-c3nc4ccccc4[nH]3)[nH]n2)cc(OC)c1OC | 41 | 14.5 | 39.7 | 35.5 | 52.1 | 37.2 | 53.6 | 57.6 | 47.3 | 50.4 | 4.51% (active) | 28 | 66.2 | 49.2 | 72.5 | 74.8 | 44 | 39.4 | – |
| [B-][N+](CC)(CC)c1ccccc1 | 105 | 106 | 101 | 110 | 81.9 | 96.5 | 102 | 105 | 102 | 106 | 105% | 98.1 | 119 | 115 | 103 | 97 | 105 | 88.6 | – |
| C=C(C)[C@@H]1CC[C@]2(C(=O)NNC(=O)c3cccnc3)CC[C@]3(C)[C@H](CC[C@@H]4[C@@]5(C)CCCNC(C)(C)[C@@H]5CC[C@]43C)[C@@H]12 | 84.4 | 83.2 | 84.9 | 95.9 | 50.5 | 99.4 | 71.6 | 94.8 | 20.6 | 91.3 | 1.18% (active) | 66.6 | 87 | 79.7 | 87 | 81.3 | 61.9 | 63.8 | 90.3 |
| Cc1ccc(S(=O)(=O)Nc2ccc(-c3cc(-c4cccc(F)c4)c(C#N)c(=O)[nH]3)cc2)cc1 | 87.7 | 79.6 | 92.3 | 98.2 | 72.9 | 87.2 | 68.2 | 102 | 115 | 84 | 54.9% | 92.6 | 87.4 | 83.1 | 74.2 | 90.1 | 103 | 81.3 | 87.9 |
| N=C(N)c1ccc(-c2ccc(-c3cc(F)cc(F)c3)o2)nc1 | 87.8 | 86.6 | 78.4 | 99.4 | 59 | 99.1 | 94.8 | 95.6 | 63.4 | 104 | 15.9% | 97.3 | 78.3 | 75.2 | 90.8 | 88.4 | 115 | 94.7 | 95.9 |

— PubChem BioAssay (NCI)
